The source made the active and inactive calls. The calls were made as follows: active = hit-call score of the fitted dose curve at least 0.9, where 1 is the maximum; inactive = score below 0.9.
Assays:
[1] = ATG_CRE_CIS: Attagene CIS-FACTORIAL HepG2 Assay for human cAMP Responsive Element (CRE) binding protein 3 (AID 2282926); settings: HepG2 CRE cis-reporter, Attagene multiplexed mRNA; actives raise or lower the signal
Outline: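 Multiplexed transcription-unit reporters transfected into HepG2; 24 h dosing; RT-PCR/capillary electrophoresis fluorescence read-out; bidirectional fit vs DMSO.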

[2] = target: CCAAT/enhancer-binding protein beta (Homo sapiens) (UniProt P17676); experiment: ATG_C_EBP_CIS: Attagene CIS-FACTORIAL HepG2 Assay for human CCAAT/Enhancer Binding Protein (C/EBP) beta (AID 2282927); settings: HepG2 Attagene cis-factorial transcription factor reporter; actives raise or lower the signal
Outline: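 Endogenous C/EBPb-driven reporter transcripts measured in transfected human HepG2 cells at 24 h via RT-PCR and capillary electrophoresis of labelled fragments. Activity fitted in both directions relative to DMSO baseline.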

[3] = ATG_CMV_CIS: Attagene CIS-FACTORIAL HepG2 Assay for human CMV (Internal Marker) (AID 2282928); settings: HepG2 CMV promoter reporter, transcription factor profiling; actives raise or lower the signal;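 also: endpoint acts as a background internal control marker rather than a target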
Outline: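 Endogenous transcription factor activity read in HepG2 via transfected cis-promoter reporter units. After 24 h dosing, reporter mRNA measured by RT-PCR/capillary electrophoresis; gain or loss of signal fit relative to DMSO.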

[4] = ATG_DR4_LXR_CIS: Attagene CIS-FACTORIAL HepG2 Assay for human Liver X Receptor (LXR), DR4 submotif (AID 2282929); settings: HepG2 Attagene DR4 cis-reporter, mRNA transcription; actives raise or lower the signal
Outline: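 DR4 cis-reporter in HepG2, 24 h exposure. Detection: RT-PCR, 6-FAM labelling, CE fragment analysis. Endpoint fitted bidirectionally, DMSO = baseline.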

[5] = target: Aryl hydrocarbon receptor (Homo sapiens) (UniProt P35869); experiment: ATG_Ahr_CIS: Attagene CIS-FACTORIAL HepG2 Assay for human Aryl Hydrocarbon Receptor (Ahr) (AID 2282930); settings: HepG2 AhR cis-factorial reporter transcription; actives raise or lower the signal
Outline: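 Reporter mRNA levels, quantified by RT-PCR and fluorescent capillary electrophoresis, reflect endogenous AhR transcriptional activity in HepG2 cells carrying transfected cis-promoter reporter constructs. Readout at 24 h post-dose; gain or loss fitted against DMSO baseline.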

[6] = ATG_AP_1_CIS: Attagene CIS-FACTORIAL HepG2 Assay for human Activator Protein 1 (AP-1) (AID 2282931); settings: HepG2 Attagene cis-factorial AP-1 reporter mRNA; actives raise or lower the signal
Outline: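 Cis-regulated reporter units transiently expressed in HepG2 report endogenous transcription-factor activity. Signal: reporter mRNA at 24 h, via RT-PCR and fluorescent capillary electrophoresis. Endpoint derived by bidirectional fitting, DMSO as negative control.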

[7] = ATG_AP_2_CIS: Attagene CIS-FACTORIAL HepG2 Assay for human Activator Protein 2 (AP-2) (AID 2282932); settings: HepG2 AP-2 cis-reporter, Attagene transcription factor profiling; actives raise or lower the signal
Outline: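 HepG2, transient MRTU transfection, cis-regulated reporters; 24 h compound exposure; RNA isolated, RT-PCR, 6-FAM labelling, HpaI digest, CE fluorescence. DMSO = negative control/baseline, bidirectional fit.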

[8] = ATG_BRE_CIS: Attagene CIS-FACTORIAL HepG2 Assay for human Bone Morphogenetic Protein (BMP) Response Element (BRE) (AID 2282933); settings: HepG2 BMP response element reporter, Attagene transcription factor profiling; actives raise or lower the signal
Outline: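 Endogenous transcription factor activity read in transiently transfected HepG2 cells after 24 h chemical exposure. Bidirectional curve fitting against DMSO; readout is reporter transcript level by RT-PCR with capillary electrophoresis of labelled products.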

[9] = target: Transcription factor E2F1 (Homo sapiens) (UniProt Q01094); experiment: ATG_E2F_CIS: Attagene CIS-FACTORIAL HepG2 Assay for human E2F Transcription Factor 1 (AID 2282935); settings: HepG2 Attagene cis-reporter, E2F reporter RNA transcripts; actives raise or lower the signal
Outline: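 Cis-element reporter mRNA induction in transiently transfected HepG2, 24 h exposure. Activity fitted in both directions relative to DMSO negative control.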

[10] = ATG_E_Box_CIS: Attagene CIS-FACTORIAL HepG2 Assay for human Enhancer Box (E-box) (AID 2282936); settings: HepG2 E-box cis-reporter transcription, actives raise or lower the signal
Outline: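 Cells: HepG2 (human liver), transient MRTU transfection. Exposure 24 h. RNA → oligo(dT) RT → PCR → 6-FAM label → HpaI → CE. Activity fitted both directions relative to DMSO.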

[11] = ATG_M_61_CIS: Attagene CIS-FACTORIAL HepG2 Assay for M61 Transcription Factor (Internal Marker) (AID 2282937); settings: HepG2 Attagene CIS-FACTORIAL M61 internal marker reporter; actives raise or lower the signal
Outline: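 Background-control endpoint: HepG2 cells with cis-regulated reporter constructs, 24 h exposure, reporter mRNA detected via fluorescent primer extension and capillary electrophoresis; values from bidirectional fitting with DMSO baseline.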

[12] = ATG_EGR_CIS: Attagene CIS-FACTORIAL HepG2 Assay for human Early Growth Response 1 (EGR1) (AID 2282938); settings: HepG2 Attagene CIS-FACTORIAL EGR reporter mRNA; actives raise or lower the signal
Outline: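 Endpoint derived by bidirectional fitting versus DMSO vehicle. Method: cis-promoter reporter units transfected into HepG2, 24 h dosing, RNA isolation, RT-PCR with 6-FAM primer extension and HpaI digestion, then capillary electrophoresis fluorescence detection.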

[13] = ATG_M_19_CIS: Attagene CIS-FACTORIAL HepG2 Assay for M19 Transcription Factor (Internal Marker) (AID 2282939); settings: HepG2 Attagene CIS-FACTORIAL M19 internal marker reporter; actives raise or lower the signal
Outline: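 Internal marker readout, fitted in both directions against DMSO, from HepG2 cells carrying transfected cis-element reporter constructs; RT-PCR and capillary electrophoresis of reporter mRNA after 24 h exposure.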

[14] = ATG_ERE_CIS: Attagene CIS-FACTORIAL HepG2 Assay for Estrogen Response Element (ERE) (AID 2282940); settings: HepG2 ERE cis-reporter, Attagene RNA transcript; actives raise or lower the signal
Outline: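 After 24 h compound treatment, RNA from transfected HepG2 cells was reverse-transcribed, reporter cDNA PCR-amplified, FAM-labelled, HpaI-cut and resolved by capillary electrophoresis. ERE-driven cis reporter transcripts reflect endogenous factors; gain or loss scored against DMSO.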

[15] = ATG_Ets_CIS: Attagene CIS-FACTORIAL HepG2 Assay for human Erythroblast Transformation Specific (ETS) (AID 2282941); settings: HepG2 ETS cis-reporter transcription, actives raise or lower the signal
Outline: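 Steps: transfect HepG2 with multiple reporter units; treat compound 24 h; isolate RNA, DNase-treat, reverse-transcribe; PCR-amplify, label with 6-FAM, digest with HpaI; separate by capillary electrophoresis. Activity fitted both directions versus DMSO.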

[16] = target: Hepatocyte nuclear factor 3-beta (Homo sapiens) (UniProt Q9Y261); experiment: ATG_FoxA2_CIS: Attagene CIS-FACTORIAL HepG2 Assay for human Forkhead box A2 (FOXA2) (AID 2282942); settings: HepG2 cis-reporter transcription factor activity, 24 h; actives raise or lower the signal
Outline: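 Measured: reporter mRNA induction or loss in HepG2 transiently carrying multiple cis-regulated reporter units, 24 h after dosing. Quantified by RT-PCR plus capillary electrophoresis, normalised to DMSO.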

[17] = ATG_FoxO_CIS: Attagene CIS-FACTORIAL HepG2 Assay for human Forkhead box O (FoxO) (AID 2282943); settings: HepG2 Attagene cis-reporter, FoxO element, mRNA; actives raise or lower the signal
Outline: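 Endogenous transcription factor activity read from multiplexed cis-promoter reporter transcripts in transiently transfected HepG2, 24 h after dosing. Reporter RNA measured via RT-PCR plus capillary electrophoresis of FAM-labeled products; gain or loss relative to DMSO.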

[18] = ATG_GATA_CIS: Attagene CIS-FACTORIAL HepG2 Assay for human GATA Binding Protein (AID 2282944); settings: HepG2 GATA cis-element reporter, Attagene multiplex mRNA; actives raise or lower the signal
Outline: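 Reporter transcripts from a GATA cis-regulated unit, among multiplexed reporters in transfected HepG2 cells, were measured by RT-PCR with capillary electrophoresis after 24 h dosing. Induction or loss scored relative to DMSO.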

Measured: AC50

Sequence of CCAAT/enhancer-binding protein beta (Homo sapiens) (P17676 whole entry, looked up, the tested form may be a part): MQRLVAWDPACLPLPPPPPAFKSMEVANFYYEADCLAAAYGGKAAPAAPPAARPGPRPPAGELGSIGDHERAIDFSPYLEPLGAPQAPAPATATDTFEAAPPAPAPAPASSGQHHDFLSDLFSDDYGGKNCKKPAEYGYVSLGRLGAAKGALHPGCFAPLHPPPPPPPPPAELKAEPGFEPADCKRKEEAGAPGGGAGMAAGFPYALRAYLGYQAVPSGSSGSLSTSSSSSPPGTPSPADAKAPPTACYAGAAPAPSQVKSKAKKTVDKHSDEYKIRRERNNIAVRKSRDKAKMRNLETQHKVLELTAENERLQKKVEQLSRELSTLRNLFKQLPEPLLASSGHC
Sequence of Hepatocyte nuclear factor 3-beta (Homo sapiens) (Q9Y261 whole entry, looked up): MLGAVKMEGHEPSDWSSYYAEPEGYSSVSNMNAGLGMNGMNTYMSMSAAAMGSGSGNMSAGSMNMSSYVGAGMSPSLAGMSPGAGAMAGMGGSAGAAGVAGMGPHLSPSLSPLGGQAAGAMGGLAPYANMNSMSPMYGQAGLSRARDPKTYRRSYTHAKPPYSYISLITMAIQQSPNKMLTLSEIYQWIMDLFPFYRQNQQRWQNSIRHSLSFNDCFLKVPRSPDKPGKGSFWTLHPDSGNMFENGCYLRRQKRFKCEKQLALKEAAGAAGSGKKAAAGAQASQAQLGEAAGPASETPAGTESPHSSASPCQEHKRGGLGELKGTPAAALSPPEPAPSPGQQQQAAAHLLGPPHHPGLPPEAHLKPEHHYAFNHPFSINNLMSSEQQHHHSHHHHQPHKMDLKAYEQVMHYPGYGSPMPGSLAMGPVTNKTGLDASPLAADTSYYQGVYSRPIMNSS
Sequence of Transcription factor E2F1 (Homo sapiens) (Q01094 whole entry, looked up): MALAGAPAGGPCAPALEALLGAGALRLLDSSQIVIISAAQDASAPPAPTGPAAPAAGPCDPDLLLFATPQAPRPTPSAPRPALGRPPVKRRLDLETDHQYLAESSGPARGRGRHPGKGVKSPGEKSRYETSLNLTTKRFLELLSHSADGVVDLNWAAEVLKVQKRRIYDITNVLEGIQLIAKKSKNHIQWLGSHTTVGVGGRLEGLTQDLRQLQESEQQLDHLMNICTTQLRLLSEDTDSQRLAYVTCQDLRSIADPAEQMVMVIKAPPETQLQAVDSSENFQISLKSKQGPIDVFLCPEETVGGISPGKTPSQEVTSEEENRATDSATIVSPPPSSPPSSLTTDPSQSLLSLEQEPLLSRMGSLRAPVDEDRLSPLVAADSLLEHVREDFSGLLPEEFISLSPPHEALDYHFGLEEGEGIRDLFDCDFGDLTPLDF
Sequence of Aryl hydrocarbon receptor (Homo sapiens) (P35869 whole entry, looked up): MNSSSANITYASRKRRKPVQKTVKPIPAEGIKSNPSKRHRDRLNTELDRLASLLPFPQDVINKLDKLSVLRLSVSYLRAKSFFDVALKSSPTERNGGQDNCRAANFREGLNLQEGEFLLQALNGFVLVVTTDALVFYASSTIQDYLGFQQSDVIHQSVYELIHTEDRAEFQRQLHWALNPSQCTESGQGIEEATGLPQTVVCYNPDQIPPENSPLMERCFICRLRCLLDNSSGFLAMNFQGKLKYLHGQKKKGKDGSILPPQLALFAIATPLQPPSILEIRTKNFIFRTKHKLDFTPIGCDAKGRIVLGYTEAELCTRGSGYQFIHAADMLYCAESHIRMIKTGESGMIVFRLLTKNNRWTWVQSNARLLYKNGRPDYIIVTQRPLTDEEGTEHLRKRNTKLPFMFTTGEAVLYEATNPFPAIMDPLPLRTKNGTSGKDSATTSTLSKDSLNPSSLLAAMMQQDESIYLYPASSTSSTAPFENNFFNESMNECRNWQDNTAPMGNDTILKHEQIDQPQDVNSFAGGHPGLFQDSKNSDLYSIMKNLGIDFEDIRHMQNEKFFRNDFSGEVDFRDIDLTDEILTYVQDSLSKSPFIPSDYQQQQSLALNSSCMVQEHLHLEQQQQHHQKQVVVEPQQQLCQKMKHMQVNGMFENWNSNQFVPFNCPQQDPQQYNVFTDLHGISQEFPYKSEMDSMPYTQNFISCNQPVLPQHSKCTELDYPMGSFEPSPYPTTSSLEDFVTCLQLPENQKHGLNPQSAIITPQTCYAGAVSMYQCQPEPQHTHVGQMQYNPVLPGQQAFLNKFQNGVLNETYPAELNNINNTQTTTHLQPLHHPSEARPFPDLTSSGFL

CCc1cccc(O)c1
not listed: [18]
inactive: all other assays above

O=S(=O)(O)c1cc(S(=O)(=O)O)c2c(N=Nc3ccccc3)c(O)ccc2c1
inactive: all assays above

C=CCOC(=O)/C=C\C(=O)OCC=C
active: [1] 27.1 µM | [3] 63.8 µM | [4] 27.9 µM | [5] 61.2 µM | [7] 21.7 µM | [12] 34.3 µM | [15] 13.2 µM | [17] 101 µM
not listed: [18]
inactive: all other assays above

CC(=O)OC/C=C(C)/C=C/C=C(C)/C=C/C1=C(C)CCCC1(C)C
active: [6] 40.6 µM | [12] 122 µM
inactive: all other assays above

FC(F)(F)c1ccc(Cl)c(Cl)c1
inactive: all assays above

CC1COC(=O)O1 (configuration not stated)
inactive: all assays above

CC(=O)c1ccc2ccccc2c1
active: [5] 3.53 µM
inactive: all other assays above

Brc1cc(Br)cc(Br)c1
inactive: all assays above

CCCCN(CCO)CCO
not listed: [18]
inactive: all other assays above

CC(=N[Si](C)(C)C)O[Si](C)(C)C
not listed: [18]
inactive: all other assays above

CC(C)CCOC(=O)CC(C)C
not listed: [18]
inactive: all other assays above

O=c1cc[nH]cc1
inactive: all assays above

C=C1CC/C=C(\C)CC[C@@H]2[C@@H]1CC2(C)C
active: [1] 124 µM | [3] 42.4 µM | [4] 61.3 µM | [10] 94.9 µM | [14] 33.8 µM
inactive: all other assays above

CCCC[N+](C)(CCCC)CCCC
inactive: all assays above

CC(O)CNCC(C)O (configuration not stated)
inactive: all assays above

CC/C=C\C#N
not listed: [14]
inactive: all other assays above

— PubChem BioAssay (EPA / NIEHS)
